A number with no mark means an inactive call. Records with an inconclusive call do not appear. Calls of active or inactive are those of the source. Unless noted, calls follow the shape of the dose curve; as a rule, active = well fitted curve in the direction sought with a large enough effect in the repeat runs; inconclusive = weak or mixed curves; inactive = no such curve, though single readings can be large; an effect the other way counts as inactive or inconclusive.

The nature of experiment [1]: qHTS assay to identify small molecule antagonists of the estrogen related receptor (ERR) signaling pathway from Tox21 library - cell viability counter screen (AID 1224834). Also: nearly all actives have a fitted effect of over 30% in size. The method, boiled down:
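ERR reporter cells, 2,000 per well, rested 6 h, then exposed to compound in DMSO for 17.5 hours at 37 C. Viability read as fluorescence after 30 min with CellTiter-Fluor.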
(In general: qHTS replaces the single test concentration by a dilution series.)

Experiment [2] concerns the target Luciferin 4-monooxygenase (Photinus pyralis) (UniProt P08659). Kind of experiment: qHTS assay to identify small molecule inhibitors of firefly luciferase (AID 1224835). Also: nearly all actives have a fitted effect of over 25% in size. Also: potency is read from the fitted curve at half-maximal effect. The method, boiled down: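 Inhibition of purified Photinus luciferase is measured by luminescence. Substrate levels (D-luciferin, ATP) sit at their KM values. Each compound is tested in a concentration series.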

A short description of experiment [3]: qHTS assay to identify small molecule agonists of the constitutive androstane receptor (CAR) signaling pathway - cell viability counter screen (AID 1224836). Also: nearly all actives have a fitted effect of over 45% in size. The method, boiled down:
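Double-stable HepG2 hepatoma cells (hCAR plus CYP2B6-2.2kb) are treated for 23 h at 37 C with test compounds in 15-point concentration series. PK11195 at 0.75 uM final is co-added. Cell viability is quantified by CellTiter-Fluor.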

The nature of experiment [4]: qHTS assay to identify small molecule antagonists of the constitutive androstane receptor (CAR) signaling pathway - cell viability counter screen (AID 1224837). Also: nearly all actives have a fitted effect of over 45% in size. The method, boiled down:
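HepG2 cells stably carrying hCAR and CYP2B6-2.2kb reporter, stimulated with 50 nM CITCO and compounds at 15 concentrations for 23 h at 37 C. Viability measured by CellTiter-Fluor fluorescence.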

Experiment [5] deals with Nuclear receptor subfamily 1 group I member 3 (Homo sapiens) (UniProt Q14994). Kind of experiment: qHTS assay to identify small molecule agonists of the constitutive androstane receptor (CAR) signaling pathway (AID 1224839). Also: nearly all actives have a fitted effect of over 15% in size. Also: potency is read from the fitted curve at half-maximal effect. The method, boiled down: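 Readout: firefly luciferase luminescence via ONE-Glo. System: HepG2 double-stable for hCAR and CYP2B6-2.2kb. Conditions: 15-point compound titration, PK11195 at 0.75 uM final, 24 h incubation.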
Chain of Nuclear receptor subfamily 1 group I member 3 (Homo sapiens) (Q14994 whole entry, looked up): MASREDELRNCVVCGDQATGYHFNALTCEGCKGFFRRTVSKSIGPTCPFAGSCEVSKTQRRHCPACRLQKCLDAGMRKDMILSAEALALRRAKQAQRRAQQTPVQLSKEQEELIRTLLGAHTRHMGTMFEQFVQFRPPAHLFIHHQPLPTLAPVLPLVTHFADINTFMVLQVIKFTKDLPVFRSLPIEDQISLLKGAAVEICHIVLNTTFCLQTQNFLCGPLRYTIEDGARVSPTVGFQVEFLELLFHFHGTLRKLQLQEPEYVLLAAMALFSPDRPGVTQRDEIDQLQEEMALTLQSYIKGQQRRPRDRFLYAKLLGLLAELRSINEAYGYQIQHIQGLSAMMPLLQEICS

The nature of experiment [6]: qHTS assay to identify small molecule antagonists of the estrogen related receptor signaling pathway with the pleiotropic PPARgamma coactivator (PGC) from Tox21 10K library - cell viability counter screen (AID 1224840; active = well fitted cell-killing curve with a large enough effect in the repeat runs, not every such curve was filed as active; also: nearly all actives have a fitted effect of over 40% in size). The method, boiled down:
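PGC/ERR cells (2,000/well) plated 6 h, then compound-treated for 17.5 h at 37 C. Viability measured by CellTiter-Fluor fluorescence after 30 min at 37 C, multiplexed with the pathway assay.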

Experiment [7] in a line: qHTS assay to identify small molecule antagonists of the estrogen related receptor signaling pathway with the pleiotropic PPARgamma coactivator (PGC) from Tox21 10K library (AID 1224841; call rule not given here; also: actives are mostly falling curves and most rising ones were filed inactive; nearly all actives have a fitted effect of over 50% in size). The method, boiled down: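 PGC/ERR cell line, 2,000 cells/well, pre-incubated 6 hours at 37 C, then exposed to compounds for 18 hours at 37 C; luciferase read with One-Glo luminescence after 30 min at room temperature.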

Experiment [8] is described as follows: qHTS assay to identify small molecule agonists of the estrogen related receptor signaling pathway with the pleiotropic PPARgamma coactivator (PGC) from Tox21 10K library (AID 1224842). Also: nearly all actives have a fitted effect of over 15% in size. The method, boiled down:
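Luminescence from One-Glo (30 min, room temperature) measured after PGC/ERR cells had 18 h at 37 C with pinned compound (23 nL in DMSO). Cells had been seeded at 2,000 per well and pre-incubated 6 h.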

The target in experiment [9] is Thyrotropin receptor (Homo sapiens) (UniProt P16473). Kind of experiment: qHTS assay to identify small molecule agonists of the thyroid stimulating hormone receptor (TSHR) signaling pathway (AID 1224843; calls by dose curve; also: nearly all actives have a fitted effect of over 45% in size). The method, boiled down: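 HEK293 cells stably bearing the thyrotropin receptor were plated at 800 cells/well and challenged with compound (30 min, RT). Accumulated cAMP was quantified via cAMP-d2 competing for cryptate-tagged antibody.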
Chain of Thyrotropin receptor (Homo sapiens) (P16473 whole entry, looked up): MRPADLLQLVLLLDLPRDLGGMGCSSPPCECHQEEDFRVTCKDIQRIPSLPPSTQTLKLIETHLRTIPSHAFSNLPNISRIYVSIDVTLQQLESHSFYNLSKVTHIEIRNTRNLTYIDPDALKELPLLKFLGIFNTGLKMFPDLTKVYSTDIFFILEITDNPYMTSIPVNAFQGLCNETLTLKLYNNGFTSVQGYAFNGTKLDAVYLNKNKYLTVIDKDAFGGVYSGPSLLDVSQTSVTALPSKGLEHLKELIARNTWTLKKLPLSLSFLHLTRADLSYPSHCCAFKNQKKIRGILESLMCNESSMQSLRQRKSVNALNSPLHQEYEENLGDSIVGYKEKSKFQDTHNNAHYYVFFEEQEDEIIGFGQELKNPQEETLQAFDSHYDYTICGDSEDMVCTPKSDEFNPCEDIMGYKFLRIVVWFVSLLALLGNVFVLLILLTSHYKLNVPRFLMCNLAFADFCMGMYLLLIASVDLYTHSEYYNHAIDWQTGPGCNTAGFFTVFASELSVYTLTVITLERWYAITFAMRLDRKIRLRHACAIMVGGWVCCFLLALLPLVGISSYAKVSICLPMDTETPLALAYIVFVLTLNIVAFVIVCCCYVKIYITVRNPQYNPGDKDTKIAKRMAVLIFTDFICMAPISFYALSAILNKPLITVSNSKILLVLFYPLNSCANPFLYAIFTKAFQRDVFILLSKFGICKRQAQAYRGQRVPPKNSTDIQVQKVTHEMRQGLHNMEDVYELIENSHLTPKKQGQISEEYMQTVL

A short description of experiment [10]: qHTS assay to identify small molecule agonists of the hypoxia (HIF-1) signaling pathway - cell viability counter screen (AID 1224844; calls by dose curve; also: nearly all actives have a fitted effect of over 50% in size). The method, boiled down: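 HRE-bla ME-180 cells, 2,000/well in 0.5% dialyzed FBS medium, treated 17 h at 37C with compounds. Viability read in the same wells as the bla reporter, by CellTiter-Glo luminescence after 30 min at room temperature.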

Experiment [11] in a line: qHTS assay to identify small molecule agonists of H2AX (AID 1224845; active = well fitted activation curve with a large enough effect in the signal ratio in the repeat runs, not every such curve was filed as active; the % refers to the signal ratio). The method, boiled down:
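Phospho-H2AX Ser139 measured by HTRF (ex 320 nm; em 665 and 620 nm) after 24 hr antibody incubation. Compounds, 15 concentrations, 0.76% DMSO, were applied to CHO-K1 cells for 3hr at 37C before lysis.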

Experiment [12] in a line: qHTS assay to identify small molecule agonists of H2AX - cell viability counter screen (AID 1224847; calls by dose curve;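 also: wild-type CHO-K1 cells; top concentration of the series differs between compounds; nearly all actives have a fitted effect of over 30% in size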). The method, boiled down:
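For this counter screen, overnight-attached CHO-K1 cells received test compounds (15 concentrations, 0.76% DMSO final); 3 hr later at 37C, CellTiter-Glo reagent was added and luminescence recorded after 30 min at room temperature.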

A short description of experiment [13]: qHTS assay to identify small molecule antagonists of the estrogen related receptor (ERR) signaling pathway from Tox21 library (AID 1224848). Also: nearly all actives have a fitted effect of over 50% in size. The method, boiled down: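 Reading was by luminescence 30 min after ONE-Glo addition. Before that, ERR cells at 2,000 per well had rested 6 h at 37 C/5% CO2 and then received pin-tooled compounds in DMSO for 18 h at 37 C.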

Experiment [14] in a line: qHTS assay to identify small molecule agonists of the estrogen related receptor (ERR) signaling pathway from Tox21 library (AID 1224849; calls by dose curve; also: nearly all actives have a fitted effect of over 15% in size). To be noted: ERR reporter cell line, ONE-Glo luciferase, 18 h; at 92.4 µM (top of the series) unless noted. The method, boiled down: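 ERR reporter cells (NTP line) pre-incubated 6 hours at 37 C, then exposed to compounds for 18 hours at 37 C. ONE-Glo luciferase luminescence was read after 30 minutes at room temperature.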

A short description of experiment [15]: qHTS RealTime-Glo MT Cell Viability Assay in HepG2 cells - 24 hour (AID 1224867). Also: nearly all actives have a fitted effect of over 50% in size. The method, boiled down:
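Compound treatment began 5 h after plating HepG2 cells (600/well) with NanoLuc luciferase and prosubstrate. Plates stayed at 37 C for 40 h; luminescence was captured at six time points, 0 h through 40 h.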

Experiment [16] can be described thus: qHTS RealTime-Glo MT Cell Viability Assay in HEK293 cells - 32 hour (AID 1224868). The method, boiled down:
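Quantitative high-throughput screen of the Tox21 10K library in HEK293: cells and RealTime-Glo reagents plated together, compound added at 5 h, luminescence monitored through 40 h at 37 C.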

Experiment [17] is described as follows: A CellTox Green Cytotoxicity Assay to monitor cytotoxicity in HEK293 cells - 0 hour (AID 1224869). Also: nearly all actives have a fitted effect of over 50% in size. The method, boiled down: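 HEK293 cells, 600/well, were preincubated 5 hours and then exposed to compounds at 37 C for up to 40 hours. A cell-impermeant cyanine dye staining dead-cell DNA was read by fluorescence at 0, 8, 16, 24, 32 and 40 h time points.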
Experiment [18] in a line: qHTS RealTime-Glo MT Cell Viability Assay in HepG2 cells - 40 hour (AID 1224870). Also: nearly all actives have a fitted effect of over 50% in size. The method, boiled down:
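Real-time viability: cells seeded at 600 per well together with NanoLuc and cell-permeant prosubstrate, compounds added after 5 h incubation. Luminescence tracked at 0, 8, 16, 24, 32 and 40 h of exposure.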

The target in experiment [19] is Nuclear receptor subfamily 1 group I member 3 (Homo sapiens) (UniProt Q14994). Kind of experiment: qHTS assay to identify small molecule antagonists of the constitutive androstane receptor (CAR) signaling pathway (AID 1224838). Also: nearly all actives have a fitted effect of over 40% in size. The method, boiled down:
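HepG2 cells stably carrying hCAR and a CYP2B6-2.2kb luciferase reporter, seeded 4 hrs before compound (15 concentrations). Stimulated with 50 nM CITCO for 24 hr at 37 C. ONE-Glo luminescence read after 30 min at room temperature.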

The nature of experiment [20]: qHTS assay to identify small molecule agonists of the hypoxia (HIF-1) signaling pathway (AID 1224846; active = well fitted activation curve with a large enough effect in the signal ratio in the repeat runs, not every such curve was filed as active; the % refers to the signal ratio). The method, boiled down:
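HRE-bla ME-180 beta-lactamase reporter cells in medium with 0.5% dialyzed FBS, pre-incubated 5 h then exposed to compounds 17 h at 37C, 5% CO2; reporter induction read with CCF4-AM FRET substrate.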
% is scaled to controls: 0 for no effect and ±100 for the full control effect.

Chain of Luciferin 4-monooxygenase (Photinus pyralis) (P08659 whole entry, looked up): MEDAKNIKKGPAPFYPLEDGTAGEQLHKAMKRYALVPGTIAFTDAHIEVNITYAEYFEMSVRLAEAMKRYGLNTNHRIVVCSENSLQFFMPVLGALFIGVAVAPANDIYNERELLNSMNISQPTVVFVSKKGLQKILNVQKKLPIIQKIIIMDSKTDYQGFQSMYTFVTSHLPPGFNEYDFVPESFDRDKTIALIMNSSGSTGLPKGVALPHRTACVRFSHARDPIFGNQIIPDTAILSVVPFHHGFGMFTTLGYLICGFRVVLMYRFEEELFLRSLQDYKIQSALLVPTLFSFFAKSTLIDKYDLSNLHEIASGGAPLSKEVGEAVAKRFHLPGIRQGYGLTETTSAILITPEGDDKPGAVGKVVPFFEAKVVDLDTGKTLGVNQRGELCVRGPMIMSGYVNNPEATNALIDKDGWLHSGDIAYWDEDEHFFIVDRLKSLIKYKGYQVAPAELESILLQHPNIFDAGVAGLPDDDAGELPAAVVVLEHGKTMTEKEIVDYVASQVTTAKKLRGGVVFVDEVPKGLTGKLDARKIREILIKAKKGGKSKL

For the compound `Cc1cc(C)c(C)c(O)c1`, the Potency result in experiment [1], in experiment [2], in experiment [3], in experiment [4], in [5] and in [6] was “inactive” each time. Moreover, the Potency entry in experiment [7], in experiment [8], in experiment [9], in [10], in [11] and in experiment [12] was “inactive” in each case. Moreover, the Potency entry in experiment [13], in experiment [16], in experiment [17] and in experiment [18] was “inactive” throughout. For the same compound, in experiment [14], the activity change, positive = activation was 1.16%. In experiment [15], the compound was called inactive.

Regarding `CCOc1ccc2c(c1)C(C)CC(C)(C)N2` (stereo unspecified), the Potency entry in [1], in experiment [3], in experiment [4], in experiment [19], in experiment [6] and in [9] was “inactive” in each case. Besides, the Potency result in experiment [10], in [16] and in experiment [18] was “inactive” throughout. Also, the Potency in [2] is 31.7 µM (active); in experiment [5] it was 27.3 µM (active). For the same compound, the compound was classed as inactive in experiment [15].

For the compound `C1CCN(CN2CCCCC2)CC1`, the Potency entry in [1], in [2], in experiment [3], in [4], in experiment [5] and in experiment [6] was “inactive” each time. Further, the Potency result in experiment [9], in experiment [10], in experiment [11], in experiment [16], in experiment [17] and in [18] was “inactive” each time. Further, the compound was called inactive in [20] and in [15].

As to `Nc1ccc(F)cc1F`, the Potency result in experiment [1], in experiment [2], in experiment [3], in experiment [4], in [5] and in experiment [6] was “inactive” throughout. For the same compound, the Potency result in [9], in experiment [10], in experiment [11], in experiment [16], in [17] and in experiment [18] was “inactive” each time. For the same compound, the compound was called inactive in experiment [20] and in experiment [15].

On to `O=S(=O)(O)c1cc(Cl)c(Cl)cc1Cl`, for which the Potency result in experiment [1], in experiment [2], in experiment [3], in experiment [4], in experiment [19] and in experiment [5] was “inactive” throughout. Further, the Potency result in [6], in [9], in experiment [11], in experiment [12], in experiment [16] and in experiment [17] was “inactive” throughout. In addition, the call in [15] was inactive.

For `CCc1cnc(C(=O)O)c(C(=O)O)c1`, the Potency entry in [1], in experiment [2], in [3], in [4], in experiment [19] and in [5] was “inactive” in each case. The Potency entry in experiment [6], in experiment [10], in experiment [11], in experiment [12], in experiment [16] and in [17] was “inactive” each time. Moreover, the Potency result in [18] was “inactive”. In addition, the compound was called inactive in [20].

For `CCCCCCCCC(=O)OCC(C)OC(=O)CCCCCCCC` (stereo unspecified), the Potency entry in [1], in [2], in experiment [3], in experiment [4], in [19] and in experiment [5] was “inactive” in each case. The Potency entry in experiment [6], in [10], in [11], in experiment [12], in experiment [16] and in [18] was “inactive” in each case. In addition, the result in [20] and in experiment [15] was inactive.

`CCCCCC1CCC(=O)O1` (stereo unspecified): the Potency entry in experiment [1], in experiment [2], in [3], in experiment [4], in [6] and in [7] was “inactive” each time. In addition, the Potency entry in [8], in [9], in experiment [10], in [11], in experiment [12] and in experiment [13] was “inactive” in each case. Besides, the Potency result in experiment [16], in experiment [17] and in experiment [18] was “inactive” throughout. Moreover, the result in experiment [20] and in [15] was inactive. Besides, the activity change, positive = activation in [14] is 4.33%.

For `CC1(C)CC(O)CC(C)(C)N1[O]`, the Potency result in experiment [1], in experiment [2], in experiment [3], in [4], in [5] and in experiment [6] was “inactive” in each case. Besides, the Potency entry in [9], in experiment [10], in experiment [11], in experiment [12], in experiment [16] and in experiment [17] was “inactive” throughout. In addition, the Potency entry in experiment [18] is “inactive”. For the same compound, the call in experiment [15] was inactive.
